Hits are enriched below; roughly 1.7% of the tested compounds scored in any of these assays.
GLP1R cytotox: cytotoxicity counter-screen for GLP-1 receptor inverse agonists; HEK293 cAMP-luciferase reporter cells, luminescence, 24 h; Potency, µM (top dose mostly 38.3 µM), inactives show at the top dose activity change, negative = inhibition, usual class: inhibitors; 410,000 compounds, 0.13% hits; AID 624418;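 further: loss of luciferase light is scored as toxicity; on the % scale 0 is the no-effect control and ±100 the full control effect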
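1536-well qHTS counterscreen of the MLSMR; 200 cells/uL, 12 h pre-incubation, 23 nL cpd, 24 h at 37 deg C 5% CO2, luciferase detection reagent, 12 min RT, luminescence. Inhibition = undesired.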
GLP1R inv ag: GLP-1 receptor (human) inverse agonism; HEK293 GLP-1R CRE-luciferase, luminescence, 24 h; GLP-1R form is constitutively active; AID 624417; 410,000 compounds, 1.6% hits; Potency, µM (top dose mostly 38.3 µM), for inactives: at the top dose activity change, negative = inhibition, most hits filed as inhibitors; P43220; further: on the % scale 0 is the no-effect control and ±100 the full control effect; nearly all actives have a fitted effect of over 55% in size
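Assay principle: reduced luminescence from a cAMP-responsive reporter in HEK293 cells co-expressing a constitutively active GLP-1R. Conditions: 24 hr compound incubation, 37 deg C, 5% CO2.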
GLP-1R agonist: agonists of human GLP-1 receptor | P43220 | HEK293 GLP-1R CRE-luciferase, luminescence, 4-6 h; cells express a hypersensitive GLP-1R form | Potency, µM (highest dose often 45.6 µM), for the others: top-dose activation, actives largely listed as activators | 380,000 compounds, 0.007% hits; further: % of control where 0% means no effect
PTHR1 ag: agonists of human PTHR1 parathyroid hormone receptor; HEK293 GP2 PTHR1 cells, GloSensor cAMP luminescence, 1 h; Potency, µM (titrated, usually from 115 µM), for inactives: at the top dose activation, actives largely listed as activators; 410,000 compounds, 0.075% hits; AID 743266; further: nearly all actives have a fitted effect of over 55% in size
Target sequence (Q03431 whole entry, looked up): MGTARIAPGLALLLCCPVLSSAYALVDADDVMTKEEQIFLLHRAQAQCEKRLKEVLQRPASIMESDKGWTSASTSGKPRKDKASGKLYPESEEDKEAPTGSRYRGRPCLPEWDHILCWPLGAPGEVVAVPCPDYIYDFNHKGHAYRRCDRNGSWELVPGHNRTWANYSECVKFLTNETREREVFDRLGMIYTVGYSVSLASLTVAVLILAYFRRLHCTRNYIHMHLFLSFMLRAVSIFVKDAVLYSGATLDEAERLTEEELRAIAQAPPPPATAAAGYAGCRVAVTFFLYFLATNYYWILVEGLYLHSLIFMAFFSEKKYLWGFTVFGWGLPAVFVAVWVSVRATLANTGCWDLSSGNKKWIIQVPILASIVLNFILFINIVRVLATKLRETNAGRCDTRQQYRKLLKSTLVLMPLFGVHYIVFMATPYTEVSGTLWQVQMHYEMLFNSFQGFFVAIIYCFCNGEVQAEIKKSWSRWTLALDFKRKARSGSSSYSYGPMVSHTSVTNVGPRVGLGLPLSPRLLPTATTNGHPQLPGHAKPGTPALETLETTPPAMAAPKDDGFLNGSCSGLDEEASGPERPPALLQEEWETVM
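HEK-293-derived GP2 cells expressing PTHR1 and a GloSensor cAMP reporter, 3,000/well, plated overnight, given luciferin plus IBMX (each 0.5 mM as added) for 1 h at 37 °C, then compound for 1 h at 37 °C. Luminescence was read after 15 min at room temperature.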
Starred values were filed as active, the others as inactive; i = inactive; ? = inconclusive; . = no result given; [ ] = another dose, or the depositor's remark. The call rests on the fitted dose curve; in most records, active means well fitted curve in the direction sought with a large enough effect; inconclusive means small, poorly fitted or top-dose-only effect, or another doubt; inactive means no such curve, though single readings can be large; an effect the other way counts as inactive or inconclusive. Potency means the concentration at half of the fitted maximal effect.

SMILES	GLP1R cytotox	GLP1R inv ag	GLP-1R agonist	PTHR1 ag
O=C(CSc1nnc(COc2ccc(Cl)cc2)o1)N1c2ccccc2CCc2ccccc21	?	3.55µM*	-3.2%	-18.8%[57.5 µM]
Cc1nn2c(N3CCOCC3)cc(C(C)C)nc2c1-c1ccccc1	3.5%	11.2%	-2.5%	-15.2%
COc1cc2c(cc1OC)CN(C(C)C(=O)Nc1ccc(NC(C)=O)cc1)CC2 (configuration not stated)	8.7%	0.0%	1.9%	i
Cc1cc(C)cc(-n2ncc3c2CCCC3NC(=O)c2ccccc2N2CCOCC2)c1 (configuration not stated)	-19.9%	?	13.8%	-6.4%
CCO[C@H]1OC(C(=O)Nc2ccccc2)=C[C@@H](c2ccc(Br)cc2)[C@@H]1CCCO	-17.0%	?	-1.1%	i
C/C(=N\NC(=S)NCc1ccccc1)c1cccc(Br)c1	?	8.91µM*	27.0%	-1.4%
CN1CCN(NC(=O)c2cn(-c3ccccc3)nc2-c2cccs2)CC1	1.1%	-19.6%	9.2%	-5.3%
O=C(Nc1cccc(Cl)c1)C1=Cc2cc(Cl)ccc2OC1	-21.7%	10µM*	-19.6%	-80.8%[57.5 µM]
O=C(Nc1nnc(SCCC2OCCO2)s1)C1CC(=O)N(c2ccc(F)cc2)C1 (configuration not stated)	12.9%	-9.2%	-19.4%	-21.1%
CCN1CCN(CCNC(=O)c2ccc3c(c2)N(Cc2cccc(Cl)c2)C(=O)c2ccccc2S3=O)CC1 (configuration not stated)	-24.3%	?	4.4%	12.4%
COc1ccc2c(Cl)c(-c3nnc(SCC(N)=O)n3C)sc2c1	-24.8%	-8.1%	2.4%	i
COc1ccc(NC(=O)Nc2nnc(SCC(=O)Nc3cccc(C)c3C)s2)cc1	2.3%	26.0%	.	i
C[C@@H](c1ccccc1)N1C[C@H](COCc2ccccc2)Oc2cc(N3CC[C@H](O)C3)ccc2S1(=O)=O	-12.2%	10µM*	-1.3%	-13.2%
COc1cccc(/C=C2\SC(=S)N(CCC(=O)NCCc3ccc(O)cc3)C2=O)c1	?	3.98µM*	-2.9%	-86.5%
c1ccc(Cn2nnnc2C(c2cccs2)N2CCSCC2)cc1 (configuration not stated)	10.5%	-29.0%	-0.2%	i
CC(C)c1ccc(CN2CCN(C(=O)CCl)CC2)cc1	?	5.62µM*	-5.0%	-36.3%
O=C(c1ccc(CN2CCc3ccccc3C2)cc1)N1CCN(c2ccc(F)cc2)CC1	-28.3%	2µM*	-0.4%	-22.5%
CC1=NN(C(N)=S)C(=O)C1N=Nc1ccccc1O (configuration not stated)	0.9%	-5.6%	-1.7%	i
Cc1ccc(/C=C/C(=O)N2CC(C)CC(C)C2)o1 (configuration not stated)	?	10µM*	-27.0%	-93.7%[57.5 µM]
O=C(OCC(=O)N1N=C(c2ccc(Cl)cc2)CC1c1ccco1)c1ccccc1O (configuration not stated)	-12.3%	?	3.9%	i
CC(/C=N/NC(=O)c1ccncc1)=C\c1ccccc1	-11.8%	5.0%	2.4%	19.5%[57.5 µM]
O=C(COc1ccccc1)NC(=S)Nc1cccc2c(O)cccc12	-5.7%	?	-1.0%	i
O=C(Nc1cccc(F)c1F)C1CCN(c2ncccn2)CC1	4.4%	3.4%	.	-1.1%
Cc1c(C(=O)NCc2ccc(F)cc2)sc(=O)n1Cc1ccc(Cl)c(Cl)c1	-15.2%	10µM*	-0.5%	i
COc1cc(C(=O)N(Cc2ccccc2)c2cccc(C)c2)ccc1OC(F)F	9.1%	11.2µM*	7.7%	-50.3%
SMILES	GLP1R cytotox	GLP1R inv ag	GLP-1R agonist	PTHR1 ag
O=C1NC[C@@H](Cc2cccc3ccccc23)N(CC2(c3ccccc3)CC2)C1=O	2.7%	11.2µM*	-3.2%	-92.6%
CC(C)(C)c1ccc(C(=O)NCC(c2cccs2)S(=O)(=O)c2ccc(F)cc2)cc1 (configuration not stated)	-1.7%	4.47µM*	.	-9.1%
O=C(NCCN1CCOCC1)c1ccc(Cl)c(Cl)c1	-2.5%	18.3%	13.5%	i
CC1C(=O)C(C)C(c2cc(Br)ccc2O)NC1c1cc(Br)ccc1O (configuration not stated)	?	5.01µM*	6.8%	-3.5%
CC(C)c1ccc(NC(=O)c2cc(S(=O)(=O)N(C)C3CCCCC3)ccc2F)cc1	5.4%	10µM*	.	-17.9%
Cc1ccc2nc(C3CCCN3Cc3nc(CCC(C)C)no3)[nH]c2c1 (configuration not stated)	2.6%	7.08µM*	-3.6%	-5.5%
Cc1ccc(CSc2cn(CC(=O)N3CCCCCC3)c3ccccc23)cc1	0.2%	10µM*	.	-27.9%
CCSc1ncc(Cl)c(C(=O)N(Cc2ccccc2)Cc2ccco2)n1	0.2%	10µM*	.	-70.7%
CCCSc1ncc(Cl)c(C(=O)N(Cc2ccc(Cl)cc2)Cc2ccco2)n1	-14.7%	-79.3%	.	-38.2%
CN(C)CCN(C(=O)c1cccc2ccccc12)c1nc2cc3c(cc2s1)OCO3	-5.6%	10µM*	5.3%	-21.8%
O=C(c1cccc(Cl)c1)N1CCCc2ccccc21	-9.3%	?	0.2%	-17.3%
CN(C)CCOC1=Cc2ccccc2Sc2ccc(Cl)cc21	.	.	19.7%	.
CC(C)c1ccc(NC(=O)c2cc(S(=O)(=O)NCc3ccccc3Cl)ccc2F)cc1	?	6.31µM*	.	-16.6%
O=C(CN(Cc1ccc(Br)cc1)S(=O)(=O)c1ccccc1)NCc1ccccn1	14.4%	-22.5%	-13.1%	-30.0%
CCC1CCCCN1C(=O)COc1ccc(N(C)S(=O)(=O)c2ccc(C)cc2)cc1 (configuration not stated)	3.1%	3.16µM*	7.9%	-4.1%
CCOc1ccc(C2c3[nH]c4ccccc4c3CCN2C(=O)Cc2cccc(OCC)c2OCC)cc1 (configuration not stated)	-9.1%	6.31µM*	.	i
CCc1ccc2[nH]c(=O)c(CN(Cc3ccccc3)C(=O)Nc3ccccc3OC)cc2c1	?	3.55µM*	11.2%	i
O=C(CN1C(=O)NC2(CCOc3ccccc32)C1=O)Nc1cccc(Cl)c1 (configuration not stated)	4.9%	10µM*	1.9%	i
CCOc1cccc(CC(=O)N2CCc3c([nH]c4ccccc34)C2c2ccccc2)c1OCC (configuration not stated)	1.2%	?	.	-0.8%
CC(/C=N/NC(=O)c1cccc(F)c1)=C\c1ccccc1	0.0%	10µM*	-5.7%	-16.8%
O=C(CCC(=O)c1ccc(F)cc1)Nc1cccc(S(=O)(=O)Nc2cccc(Cl)c2)c1	-11.4%	10µM*	-4.1%	-9.3%

Compound activity deposited in PubChem by National Center for Advancing Translational Sciences (NCATS).
